Screening results: PubChem BioAssay, Milwaukee Institute for Drug Discovery
Cy5 interf NS3h: Cy5 fluorescence interference, HCV helicase counter-screen; Cy5-dT15 DNA with NS3h; actives lie on both sides; signal over control mean, under 1 quenches; 16,000 compounds, 6% hits; fluorescence interference ratio at 100 µM;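 active = compound fluorescence over control fluorescence at most 0.8, a quencher, or at least a set upper limit, an enhancer; inactive = ratio between 0.8 and the set upper limit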
NS3h inh CB: hepatitis C NS3 helicase inhibition, primary screen | NS3h Cy5-dT15 DNA binding, fluorescence polarization | 16,000 compounds, 1.6% hits | inhibition, % at 100 µM;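 active = inhibition above the average over every tested compound plus 3 SD, cut at about 40% in these data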
Starred values were filed as active, the others as inactive. Only some compounds are listed: those with a hit (about 6.8% of all), similar ones and a draw of the others.

SMILES | Cy5 interf NS3h | NS3h inh CB
COc1cccc(CN2CCN(S(C)(=O)=O)CC2)c1OC | 0.65* | 3
CCOc1ccc(C(=O)Nc2cccc(OC)c2)cc1OCC | 1 | 8
Cc1cc(C)nc(NS(=O)(=O)c2ccc(NC(=O)c3cc4cc([N+](=O)[O-])ccc4s3)cc2)n1 | 1.1 | 8
CCOc1ccc(-c2cc(C)n3nc(C(=O)Nc4ccccc4C(=O)OC)cc3n2)cc1 | 1 | 4
Cc1ccc(/C=C2/C=C(c3ccccc3)OC2=O)cc1 | 0.95 | 5
CC(=O)COc1ccc2c3c(c(=O)oc2c1C)CCC3 | 1.1 | 12
COc1ccc(-c2ccc(/C=N\n3cnnc3)o2)c([N+](=O)[O-])c1 | 0.86 | -9
CC(C)CC(NC(=O)c1ccco1)C(=O)O (centres undefined) | 1 | 3
COc1cccc(NC(=O)/C(=C/c2ccccc2)c2ccccc2)c1 | 1 | 14
CCOC(=O)c1ccc(NC(=O)CN(c2ccc(Br)cc2)S(C)(=O)=O)cc1 | 0.94 | 4
COc1ccccc1C(=O)Nc1ccc(-c2cc3ccccc3oc2=O)cc1 | 0.76* | -30
COc1cc(C2=N/C(=C\N(C)C)C(=O)O2)cc(OC)c1OC | 1 | 4
COc1ccc(N(CC(=O)Nc2ccc(C(=O)N3CCOCC3)cc2)S(=O)(=O)c2ccccc2)cc1 | 0.72* | 13
FC(F)(F)c1ccc(/C=N\N2CCN(Cc3ccc(Cl)cc3)CC2)cc1 | 1 | 4
c1ccc(NC2=Nc3cccc4cccc2c34)cc1 | 0.59* | 24
CC1=NN(c2nc(-c3ccc(Br)cc3)cs2)C(=O)/C1=C\c1ccc2c(c1)OCO2 | 0.96 | 14
CCN(CC)C(=O)c1sc(NC(=O)C(C)(C)C)c(C(=O)OC)c1C | 0.91 | 2
Cc1ccc(OCC(=O)Nc2sc3c(c2C(N)=O)CCC(C)C3)c(C)c1 (centres undefined) | 1.1 | -14
COc1ccc(OCC(=O)Nc2ccc(I)cc2Cl)cc1 | 0.93 | 3
O=C1NC(=O)N(Cc2ccccc2)C(=O)/C1=C/c1cccs1 | 0.83 | 25
C=CCN1C(=O)/C(=C/c2ccc(N(C)C)cc2)C(=O)NC1=S | 1.2* | 34
Cc1ccc(N2C(=O)C3C4C=CC(C5CC45)C3C2=O)cc1Cl (centres undefined) | 0.92 | 4
Cc1ccc(S(=O)(=O)C(CC(=O)c2ccc(Cl)cc2)c2ccccc2)cc1 (centres undefined) | 0.98 | 2
CCCOC(=O)c1cccc(NC(=O)/C=C/c2ccc(Cl)cc2)c1 | 1 | 6
O=C(CCCN1C(=O)c2ccccc2C1=O)Nc1ccccc1C(=O)N1CCCCC1 | 0.86 | -6
SMILES | Cy5 interf NS3h | NS3h inh CB
CC1=NN(c2ccc(C)c(Cl)c2)C(=O)C1 | 0.72* | -9
CCOc1ccccc1NC(=O)c1c(NC(=O)C(F)(F)F)sc2c1CCCCC2 | 1.2* | 33
CCN(CC)C(=O)COc1ccc2oc(C)c(C(=O)OC(C)C)c2c1 | 0.79* | 16
CCc1ccccc1NC(=O)C(CC)c1ccccc1 (centres undefined) | 1 | 12
COc1ccc(CN2CCN(Cc3ccccc3OC)CC2)c(OC)c1 | 1.1 | -8
Cc1ccc(NC(=S)NC(=O)C(=O)Nc2ccccc2)cc1 | 0.72* | 10
COc1ccc(CN2CCN(S(=O)(=O)c3ccc(C)cc3)CC2)cc1OCc1ccccc1 | 0.74* | 10
Cc1ccc2nc(-c3ccc([N+](=O)[O-])cc3)cn2c1 | 0.98 | 5
CCCOc1cccc(C(=O)Nc2c(C)ccc3nsnc23)c1 | 1.1 | 2
COC(=O)CNC(=O)C1COc2ccccc2O1 (centres undefined) | 1.2* | 6
CCOc1ccc(NC(=O)C2=C(C)NC(=O)NC2c2ccc(O)c(OC)c2)cc1 (centres undefined) | 0.99 | 1
COC(=O)C(=Cc1cc(Br)c(OCc2ccc([N+](=O)[O-])cc2)c(OC)c1)C(=O)OC | 0.75* | 6
C/C(=N/N=C1\NC(=O)C(CC(=O)Nc2ccccc2C)S1)c1ccco1 (centres undefined) | 1.1 | 9
CCCCCCN1C(=O)C(O)=C(C(C)=O)C1c1ccc(F)cc1 (centres undefined) | 0.96 | -3
N#Cc1ccccc1N=C1C(=O)Nc2ccccc21 | 1.1 | 4
COc1ccc(C2CC(C(F)(F)F)n3ncc(C(=O)NC(C)(C)C)c3N2)cc1 (centres undefined) | 0.69* | 8
COc1ccc(C2CC(c3c(-c4ccccc4)c4cc(Br)ccc4[nH]c3=O)=NN2C(=O)CCC(=O)O)cc1 (centres undefined) | 1.1 | 8
Cc1c(Cl)cccc1NC(=O)C1c2ccccc2Oc2ccccc21 | 0.97 | -3
CCN1C(=O)C(=Cc2ccc(-c3cccc(C(=O)O)c3)o2)C(=O)N(CC)C1=S | 1.2* | 54*
Nc1nonc1-n1nnc(CN2CCCCCC2)c1CN1CCCCCC1 | 1.2* | 3
COC(=O)c1cc(NC(=O)CCc2ccccc2)cc(C(=O)OC)c1 | 0.97 | 14
COc1ccc(C)cc1NC(=O)c1ccc(OC)c([N+](=O)[O-])c1 | 0.97 | 4
